From the supplement of paper PMC10338343 come the findings set out here.

± gives the standard deviation.
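Note: 1 nM active piRISC with 0.1 nM target library at 33 °C single turnover.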

The first test relates to MILI (PIWIL2) piRISC loaded with L1MC piRNA (26 nt). Briefly: pre-steady-state target cleavage rate (min^-1); guide: L1MC piRNA 5'p-UAACUAAAUACUAUGCAAGCUGUAGG; MIWI and MILI are mouse PIWI proteins and EfPiwi is from a freshwater sponge; tags in brackets are library labels; higher = faster piRNA-guided slicing of the target. The note with it: auxiliary factor: 500 nM mouse GTSF1. Put shortly:
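At 33 °C in HEPES–potassium acetate buffer, a transcribed, DNA-blocked target RNA library […] was exposed for 0–8 or 0–960 min to 1 nM active affinity-purified piRISC carrying a single synthetic guide, with or without 500 nM GTSF1 partner protein. Uncleaved targets were sequenced and normalised to depth and to weakly complementary targets. With three trials pooled and k3 capped at 0.0001 min^-1, a burst-and-steady-state fit produced the pre-steady-state cleavage rate.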
Consider UCCUGGAUGUGGUUGCAUAGUAUUUAGAAA, for which the “pre-steady-state target cleavage rate” value was determined as 0.0521 ± 0.022.

For UCCUGGAUCAGCUUGCAUAGUUUUAGUUA, the “pre-steady-state target cleavage rate” value was found to be 0.00374 ± 0.0036.

As to UCCUGGUACUGCUUGCAUAGUAUUUACAAA, the “pre-steady-state target cleavage rate” value is 0.00977 ± 0.0049.

For UCCUGGAUGUCGAUGCAUAGUAUUUAUGUUA, the “pre-steady-state target cleavage rate” value was found to be 0.106 ± 0.022.

Regarding UCCUGGAUGUGCUUGCUUAGUAUUUAGAAA, the “pre-steady-state target cleavage rate” value was determined as 0.0749 ± 0.017.

As to UCCUGGAUGUCCUUGCAUAGUAUAUAGUAA, the “pre-steady-state target cleavage rate” value amounted to 0.0276 ± 0.01.

Take UCCUGGAUGUCCUUGCAAAGUAUUUAGAUA: the “pre-steady-state target cleavage rate” value is 0.0324 ± 0.012.

UCCUGGUACAGCUUGCAUAGUAAAAAGUAA: the “pre-steady-state target cleavage rate” value is 0.031 ± 0.013.

On to UCCUGGAACAGCUUGCAUAGUAUAUAGAUA, for which the “pre-steady-state target cleavage rate” value was found to be 0.0877 ± 0.022.

Take UCCUGCUACAGCUUGGUUAGUAUUUAGAAA: the “pre-steady-state target cleavage rate” value came out at 0.018 ± 0.007.

On to UCCUGGUACAGCUACGAUAGUAUUUAGUAA, for which the “pre-steady-state target cleavage rate” value is 0.183 ± 0.034.

Consider UCCUGGAACAGCUAGCAUAGUAUUUACUUA, for which the “pre-steady-state target cleavage rate” value was 0.0669 ± 0.016.

As to UCCUGGAUGUCGAUGCAUAGUAUUGUAGUUA, the “pre-steady-state target cleavage rate” value was determined as 0.0505 ± 0.016.

In the case of UCCUCCUACUCCUUGCAUAGUAUUUAGAAA, the “pre-steady-state target cleavage rate” value came out at 0.0907 ± 0.021.

UCCUGGAUGAGCAAGCAUAGUAUUUACAAA: the “pre-steady-state target cleavage rate” value was 0.0174 ± 0.0067.

As for UCCUGGAUCUGCUUGCAUAGAAUUUAGUUA, the “pre-steady-state target cleavage rate” value stood at 0.0261 ± 0.0069.

On to UCCUGGAUGAGCUACCAUAGUAUUUAGUAA, for which the “pre-steady-state target cleavage rate” value was 0.1 ± 0.018.

In the case of UCCUGGAUCUGCUUGCAUAGUAUUUAGAAA, the “pre-steady-state target cleavage rate” value came to 0.0794 ± 0.019.

Take UCCUGGUAGUGCUUGCAUAGUAUUUUCAAA: the “pre-steady-state target cleavage rate” value stood at 0.00481 ± 0.0037.

Regarding UCCUGGAUGUCGAAGCAUAGUAUGUAGUUA, the “pre-steady-state target cleavage rate” value came out at 0.0113 ± 0.0045.

Take UCCUCCUACAGCUUCCAUAGUAUUUUGUUA: the “pre-steady-state target cleavage rate” value came to 0.0182 ± 0.0077.

For UCCUGGUACAGCUUGCAUUGUAUUUAGUAA, the “pre-steady-state target cleavage rate” value turned out to be 0.112 ± 0.024.

As for UCCUGCUACAGGUUGCAUAGUAUUUACUUA, the “pre-steady-state target cleavage rate” value was 0.0231 ± 0.011.

Consider UCCUGGAUGUCGUUGCUUAGUAUUAAGUUA, for which the “pre-steady-state target cleavage rate” value stood at 0.03 ± 0.0099.

With UCCUGGAUGAGCAAGCAUAGUAUUUAGAAA, the “pre-steady-state target cleavage rate” value was found to be 0.0674 ± 0.015.

With UCCUGGAUCAGCUUGCUUAGUAUUUAGAUA, the “pre-steady-state target cleavage rate” value turned out to be 0.15 ± 0.023.

In the case of UCCUGGAUGUCGAAGCAUAGUAUUUAGUAUA, the “pre-steady-state target cleavage rate” value amounted to 0.0394 ± 0.0091.

For UCCUCCUACAGCUUGCAAUGUAUUUAGAAA, the “pre-steady-state target cleavage rate” value worked out at 0.0725 ± 0.016.

For UCCUGGUACAGCUUGCAUAGUUUUAGUUA, the “pre-steady-state target cleavage rate” value amounted to 0.00982 ± 0.0052.

As for UCCUGGAUGAGCUUGGAUAGUAUUAAGUUA, the “pre-steady-state target cleavage rate” value amounted to 0.0932 ± 0.022.

In the case of UCCUGCUACAGCUUGGUAAGUAUUUAGAAA, the “pre-steady-state target cleavage rate” value came to 0.0107 ± 0.0045.

Take UCCUGGAUGUCGAUGUCAUAGUAUUUAGUUA: the “pre-steady-state target cleavage rate” value is 0.0067 ± 0.0037.

For UCCUGGAUCAGCAACCAUAGUAUUUAGUAA, the “pre-steady-state target cleavage rate” value was 0.0962 ± 0.012.

With UCCUCCUACAGCUUGCAAUGUAUUUACAAA, the “pre-steady-state target cleavage rate” value amounted to 0.0431 ± 0.011.

Regarding UCCUGCUACAGCAACCAUAGUAUUUAGUUA, the “pre-steady-state target cleavage rate” value came out at 0.305 ± 0.04.

Still in this test, the particulars now being: auxiliary factor: none (no GTSF1).
For the sequence “UCCUGGAUGUCGAUGCAUAGAUAAAUCAAA [g11:g17:cont:t1A]”, the “pre-steady-state target cleavage rate” value was less than 0.0001.

As for UCCUGGAUGUCGUUGCAUAGUGAUUUAGUUA, the “pre-steady-state target cleavage rate” value was 0.0042 ± 0.0032.

Consider UCCUGGAUGUCGAACGUAUGAUAUUAGUUA, for which the “pre-steady-state target cleavage rate” value is less than 0.0001.

As for UCCUGGAUGUCGAACAAUAGUAUUUAGUUA, the “pre-steady-state target cleavage rate” value is less than 0.0001.

Take UCCUGGAUGUCGAACGAUAGUGUUUAGUUA: the “pre-steady-state target cleavage rate” value was less than 0.0001.
